Test results taken from PubChem BioAssay.
Several values for one entry are separate records, joined by “and”; a condition that tells them apart may be missing. Equal entries are not always repeated. Inconclusive results are not listed. Activity calls are given as the source filed them. Unless noted, no rule for the calls is given here.

What was measured:
[1] = modulation of C. elegans fzo-1 (AID 1259413);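 also: fzo-1 mutant C. elegans worms in liquid wells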; settings: C. elegans fzo-1 modulator screen, mean read-out; stronger effect = higher value
[2] = liver-stage malaria parasite growth inhibition, primary screen, cell-based, HepG2, luciferase luminescence, HepG2 viability (AID 624349; in the data active = parasite load remaining mostly below about 12%, no sharp cut-off; inactive = mostly above about 10%;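 also: 100% = mean of DMSO negative control wells on the same plate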); settings: P. berghei liver stage in HepG2, luciferase luminescence, concentration not given here; parasite load remaining: stronger effect = lower value; viability: measured here: HepG2 viability without parasites
[3] = Cy5 fluorescence interference with SSB-bound oligo, artefact control for HCV NS3 helicase inhibitor project, biochemical, NIH Clinical Collection, E. coli SSB (AID 743268)
[4] = test system: Hepatitis C virus NS3 helicase; test: HCV NS3 helicase inhibitors, primary screen, biochemical, fluorescence polarization, NIH Clinical Collection (AID 743270); settings: NS3 helicase binding to Cy5-dT15 DNA, stronger effect = higher value, concentration not given here
[5] = target: Single-stranded DNA-binding protein (Escherichia coli (strain K12)) (UniProt P0AGE0); test: E. coli SSB displacement from DNA, counter-screen for HCV NS3 helicase inhibitor project, biochemical, fluorescence polarization, NIH Clinical Collection (AID 743271; in the data active = inhibition above about 28%); settings: stronger effect = higher value, concentration not given here
[6] = fluorescence interference in NS3h assay format, artefact control for HCV NS3 helicase inhibitor project, biochemical, NIH Clinical Collection (AID 743272); settings: fluorescence interference counterscreen, stronger effect = lower value;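 also: HCV NS3 helicase with a Cy5 labelled single stranded DNA probe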
[7] = test system: Neuropilin-2 / VEGF-C interaction (human); test: inhibitors of NRP2–VEGF-C binding, biochemical, microplate binding format, z-score (AID 743281); settings: microplate NRP2/VEGF-C binding assay; stronger effect = lower value
[8] = growth inhibition of DIPG glioma cells, dose response, cell-based, SU-DIPG-XVII, MIPE5.0, CellTiter-Glo, qHTS (AID 1347060; cut-off not given, nearly all actives have AC50 up to about 26 µM;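 also: cells exposed to compound for 48 hours before viability readout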); settings: SU-DIPG-XVII viability, CellTiter-Glo ATP luminescence
[9] = growth inhibition of DIPG glioma cells, dose response, cell-based, SU-DIPG-XIII, MIPE4.0, CellTiter-Glo, qHTS (AID 1347061; cut-off not given, nearly all actives have AC50 up to about 37 µM;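 also: cells exposed to compound for 48 hours before readout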); settings: SU-DIPG-XIII viability, CellTiter-Glo ATP luminescence
[10] = growth inhibition of DIPG glioma cells, dose response, cell-based, JHH-DIPG-1, MIPE4.0, CellTiter-Glo, qHTS (AID 1347062; cut-off not given, nearly all actives have AC50 up to about 27 µM); settings: JHH-DIPG-1 viability, CellTiter-Glo ATP luminescence
[11] = growth inhibition of DIPG glioma cells, dose response, cell-based, SU-DIPG-XIII, MIPE5.0, CellTiter-Glo, qHTS (AID 1347064; cut-off not given, nearly all actives have AC50 up to about 23 µM); settings: SU-DIPG-XIII viability, CellTiter-Glo ATP luminescence
[12] = SU-DIPG-VI glioma cell viability, MIPE4.0 library, CellTiter-Glo luminescence, qHTS (AID 1347066; cut-off not given, nearly all actives have AC50 up to about 30 µM;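 also: cells exposed to compound for 48 hours before readout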); settings: CellTiter-Glo ATP luminescence
[13] = JHH-DIPG-1 glioma cell viability, MIPE5.0 library, CellTiter-Glo luminescence, qHTS (AID 1347067; cut-off not given, nearly all actives have AC50 up to about 26 µM;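 also: cells exposed to compound for 48 hours before readout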); settings: JHH-DIPG-1 glioma viability, CellTiter-Glo ATP luminescence
[14] = SU-DIPG-XXV glioma cell viability, MIPE5.0 library, qHTS (AID 1347068; cut-off not given, nearly all actives have IC50 up to about 30 µM)
[15] = sensitizers of A549 cells to miR-34 induction, primary screen, imaging, A549 dox-inducible miR-34, nuclei and caspase counts (AID 1347080;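 active = compounds whose cell count with miR-34 switched on is under 0.7 times the count with it off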); settings: A549 miR-34 inducible, Hoechst nuclei count, 48 h
[16] = inhibitors of Cryptococcus chitosan production, flow cytometry, Cibacron Brilliant Red staining (AID 1347148); settings: Cryptococcus neoformans chitosan, stronger effect = lower value; at 10 µM unless noted;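 also: compound exposure lasted three days at 37 degrees C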
[17] = modifiers of HSF1 nuclear foci, imaging, Selleck Cancer Library (AID 1347162; in the data active = plate-normalised HSF1 focus index below about 0.46); settings: human cells, at 10 µM; SSMD: measured here: HSF1 foci SSMD mean; cell count: measured here: cell number; plate-normalised HSF1 focus index: stronger effect = lower value
[18] = survival rescue of mitochondrial mutant cells in low glucose, primary screen, MELAS cybrids, Rieske KO mouse fibroblasts, CellTiter-Glo (AID 1508586;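 active = mean z-score across replicates of 1.96 or higher in either the MELAS or the Rieske mutant cell line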;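 also: z relative to plate mean and SD of compound and empty wells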)
[19] = target: Mitogen-activated protein kinase 7 (Homo sapiens) (UniProt Q13164); test: ERK5 transactivation activators in reporter cells, primary screen, cell-based, HTS (AID 1508626;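 active = luciferase signal above three times the same-plate solvent-only control wells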;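 also: luciferase driven by Gal4-ERK5 fusion binding five Gal4 sites before minimal TATA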); settings: HeLa Gal4-ERK5 transactivation, 18 h, at 5 µM, stronger effect = higher value
[20] = viability rescue of complex I mutant cybrids, primary screen, cell-based, galactose medium, ATP luminescence (AID 1645843;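 active = z-score of at least 1.8 in each of two replicates, scored against plate mean and spread of sample wells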;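 also: positive z means more ATP and so rescue of galactose-driven cybrid death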); settings: complex I mutant cybrid cells, 72 h, stronger effect = higher value

Chain of Mitogen-activated protein kinase 7 (Homo sapiens) (Q13164 whole entry, looked up, the tested form may be a part): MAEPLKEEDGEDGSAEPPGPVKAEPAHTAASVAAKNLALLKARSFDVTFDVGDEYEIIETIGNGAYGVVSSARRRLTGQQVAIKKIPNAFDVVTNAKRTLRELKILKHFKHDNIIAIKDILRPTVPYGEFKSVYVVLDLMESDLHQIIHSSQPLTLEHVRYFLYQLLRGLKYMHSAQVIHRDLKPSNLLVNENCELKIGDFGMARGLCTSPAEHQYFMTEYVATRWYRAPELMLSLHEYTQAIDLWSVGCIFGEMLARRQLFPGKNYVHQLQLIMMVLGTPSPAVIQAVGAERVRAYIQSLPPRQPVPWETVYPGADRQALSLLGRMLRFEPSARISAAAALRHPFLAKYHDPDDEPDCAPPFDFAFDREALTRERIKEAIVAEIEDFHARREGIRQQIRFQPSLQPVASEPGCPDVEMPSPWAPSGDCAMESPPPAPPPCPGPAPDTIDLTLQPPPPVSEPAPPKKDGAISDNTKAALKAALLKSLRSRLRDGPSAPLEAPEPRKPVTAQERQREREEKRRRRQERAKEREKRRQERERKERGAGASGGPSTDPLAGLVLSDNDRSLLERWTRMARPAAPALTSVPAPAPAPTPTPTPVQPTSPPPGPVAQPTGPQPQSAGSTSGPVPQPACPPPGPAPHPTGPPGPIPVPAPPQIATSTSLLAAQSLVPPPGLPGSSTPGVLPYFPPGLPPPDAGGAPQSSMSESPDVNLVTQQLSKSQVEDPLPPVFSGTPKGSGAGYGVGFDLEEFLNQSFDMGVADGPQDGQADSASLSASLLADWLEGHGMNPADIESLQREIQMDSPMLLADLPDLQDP

With `CO[C@H]1C=CO[C@@]2(C)Oc3c(C)c(O)c4c(O)c(c5c(c4c3C2=O)NC2(CCN(CC(C)C)CC2)N=5)=NC(=O)/C(C)=C\C=C/[C@H](C)[C@H](O)[C@@H](C)[C@@H](O)[C@@H](C)[C@H](OC(C)=O)[C@@H]1C` the mean signal [1] was 242 (inactive).
For `CC12C=CC(=O)C=C1CC[C@@H]1[C@@H]2[C@@H](O)CC2(C)[C@H]1CC[C@]2(O)C(=O)CO` (stereo not given in full), the mean signal [1] was 258 (inactive).
With `CC1=C(C/C=C(\C)CCCC(C)CCCC(C)CCCC(C)C)C(=O)c2ccccc2C1=O` (stereo not given) the mean signal [1] was 243 (inactive).
With `COc1cc([C@@H]2c3cc4c(cc3[C@@H](O[C@@H]3O[C@@H]5CO[C@@H](C)O[C@H]5[C@H](O)[C@H]3O)[C@H]3COC(=O)[C@H]23)OCO4)cc(OC)c1O` the parasite load remaining [2] was 189% (inactive) and 77.5% (inactive) and 87.8% (inactive), the viability [2] was 114% and 71.8% and 103% and the fluorescence ratio [3] was 1.02 (inactive). For the same compound, the inhibition [4] was 0.66% (inactive), the inhibition [5] was 2.76% (inactive) and the fluorescence ratio [6] was 1.01 (inactive). The z-score [7] was -1.12 (inactive), the mean signal [1] was 267 (inactive) and the AC50 [8] was 1.66 µM (active). For the same compound, the outcome [9] was “inactive”, the outcome [10] was “inactive” and the outcome [11] was “inactive”. The outcome [12] was “inactive”, the outcome [13] was “inactive” and the outcome [14] was “inactive”. The fold change ([15]; stronger effect = lower value, cell number ratio, induced over uninduced) was 0.888 (inactive) and 1.07 (inactive), the fold change ([15]; measured here: relative caspase fold change +Dox/-Dox) was 1.6 and 0.504 and the cell count ([15]; measured here: total cells with miR-34 induction, stronger effect = lower value) was 2840 and 3400. The cell count ([15]; measured here: total cells without miR-34 induction) was 3200 and 3170, the fold fluorescence [16] was 5.2 [at 85 µM] (inactive) and the SSMD [17] was -0.198. The cell count [17] was 6820, the plate-normalised HSF1 focus index [17] was 0.99 (inactive) and the z-score ([18]; MELAS cybrid survival, CellTiter-Glo 48 h, stronger effect = higher value) was -0.423 (inactive) and -1.1 (inactive). The z-score ([18]; Rieske KO mouse fibroblast survival, CellTiter-Glo 72 h) was -0.861 and 0.337, the luciferase signal [19] was 48 AU (inactive) and the z-score [20] was -2.08 (inactive).
